Laboratory results from PubChem BioAssay (NCATS).
Results filed as inconclusive are left out. Calls of active or inactive are those of the source. Calls come from the whole dose curve; as a rule, active = well fitted curve in the direction sought with a large enough effect; inconclusive = small, poorly fitted or top-dose-only effect, or another doubt; inactive = no such curve, though single readings can be large; an effect the other way counts as inactive or inconclusive.

How the values were obtained:
[1] = molecular target: Glutathione peroxidase 1 (Homo sapiens) (UniProt P07203); assay: Primary qHTS Assay for Inhibitors of Recombinant Selenoprotein Glutathione Peroxidase 1 (GPX1) (AID 1845191); note: nearly all actives have a fitted effect of over 65% in size; note: potency is the fitted concentration of half-maximal effect; for activity, negative = inhibition: % is set by controls: 0 for no effect and ±100 for the full control effect
Chain of Glutathione peroxidase 1 (Homo sapiens) (P07203 whole entry, looked up): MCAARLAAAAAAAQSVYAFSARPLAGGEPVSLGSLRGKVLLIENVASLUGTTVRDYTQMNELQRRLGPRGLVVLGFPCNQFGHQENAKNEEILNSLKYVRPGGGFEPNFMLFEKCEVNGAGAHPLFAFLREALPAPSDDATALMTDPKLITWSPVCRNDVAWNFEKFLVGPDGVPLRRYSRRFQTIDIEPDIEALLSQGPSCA
Method in brief: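 GPX1 10 nM, GR 100 nM, GSH 1 mM, NADPH 0.5 mM, CHP 0.5 mM (final). 30-min cpd preincubation, RT. Ex340/Em450 read t=0, t=15 min.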

[2] = molecular target: Luciferin 4-monooxygenase (Photinus pyralis) (UniProt P08659); assay: Primary firefly luciferase (FLuc) qHTS assay for identification of artifact compounds. (AID 1845220); note: nearly all actives have a fitted effect of over 60% in size; note: potency is the fitted concentration of half-maximal effect;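 for activity change, negative = inhibition: series mostly up to about 54 µM; plate controls were DMSO vehicle for no effect and no enzyme for full effect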
Method in brief: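 In this counter-screen for luciferase artifacts, test compounds met substrate (10 uM each luciferin and ATP) before 10 nM enzyme started the reaction. Light output was measured 5 min later.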

[3] = Primary fluorescence-based thiol-reactive (MSTI) qHTS assay for identification of artifact compounds. (AID 1845221); note: nearly all actives have a fitted effect of over 65% in size; note: potency is the fitted concentration of half-maximal effect;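 for activity change, negative = thiol reactive: series mostly up to about 54 µM; thiol-reactive compounds lower the probe fluorescence signal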
Method in brief: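 MSTI probe at 4 uM final in 2% DMSO/PBS pH 7.4; compounds, 1 h at room temperature in dark. Fluorescence Ex/Em 525/598 nm, normalised to Acetyl-MSTI and MSTI, fitted to 4-parameter Hill.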

[4] = tested on: Nanoluciferase (engineered Oplophorus gracilirostris luciferase); assay: Primary Nanoluciferase (NLuc) qHTS assay for identification of artifact compounds. (AID 1845222); note: potency is the fitted concentration of half-maximal effect;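 for activity, negative = inhibition: NLuc secreted into diluted conditioned medium of S16 cells; series mostly up to about 54 µM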
Method in brief: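 Using secreted nanoluciferase in S16 culture medium (0.22 um filtered, 1:55 dilution), compounds were preincubated 15 min at RT. Signal was generated with Nano-Glo reagent (1:100) over 5 min.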

[5] = Primary redox qHTS assay for identification of artifact compounds. (AID 1845223);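 note: 0% = DMSO and 100% = reference compound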
Method in brief: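 Redox-cycling detection via DTT (250 uM final) oxidation coupled to Amplex Red (25 uM)/HRP (250 mU/mL) in HBSS. 15 min preincubation plus 30 min after DTT, room temperature. Ex/Em 525/598 nm; 4-parameter Hill fit against DMSO and 10 uM DA3003.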

[6] = molecular target: Phospholipid hydroperoxide glutathione peroxidase GPX4 (Homo sapiens) (UniProt P36969); assay: Primary qHTS Assay for Inhibitors of Recombinant Selenoprotein Glutathione Peroxidase 4 (GPX4) (AID 1845192); note: nearly all actives have a fitted effect of over 65% in size; note: potency is the fitted concentration of half-maximal effect; for activity change, negative = inhibition: series mostly up to about 50 µM; % is set by controls: 0 for no effect and ±100 for the full control effect
Chain of Phospholipid hydroperoxide glutathione peroxidase GPX4 (Homo sapiens) (P36969 whole entry, looked up): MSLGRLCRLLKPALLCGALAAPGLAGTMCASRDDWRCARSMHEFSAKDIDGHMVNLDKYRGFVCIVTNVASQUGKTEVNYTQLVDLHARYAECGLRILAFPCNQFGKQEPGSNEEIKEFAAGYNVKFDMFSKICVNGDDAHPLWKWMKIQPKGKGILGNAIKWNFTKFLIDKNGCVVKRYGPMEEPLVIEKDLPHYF
Method in brief: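 qHTS, GR-coupled: GPX4 200 nM + cpd 30 min RT → GSH 1 mM, NADPH 0.5 mM, GR 100 nM → CHP 0.5 mM start; fluor 340/450 at t0 and t15 min; no-enzyme wells as control.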

Cn1c2ccc(F)cc2c2c(C(=O)N3CCCC3)cn(-c3ccccc3)c(=O)c21
active: Potency [1] 18 µM
inactive: Potency [2] | Potency [3] | Potency [4] | Potency [5]

COc1nc2sc(C(=O)NC3CC3)c(N)c2c(C)c1Cl
inactive: Potency [6] | Potency [2] | Potency [3] | Potency [4]

CC[C@]1(O)CC2CN(CCc3c([nH]c4ccccc34)[C@@](C(=O)OC)(c3cc4c(cc3OC)N(C=O)[C@H]3[C@@](O)(C(=O)OC)[C@H](OC(C)=O)[C@]5(CC)C=CCN6CC[C@]43[C@@H]65)C2)C1 (some centres not stated)
inactive: Potency [6] | Potency [2] | Potency [3]

CCc1c(-c2ccccc2)c(-c2ccccc2)nn1-c1ccccc1-c1cccc(OCC(=O)O)c1
active: Potency [4] 0.269 µM
inactive: Potency [1] | Potency [2] | Potency [3] | Potency [5]

Cc1ccc(-c2ccc3ncc4c(c3n2)n(C2CCN(C(=O)[C@H](C)O)CC2)c(=O)n4C)cn1
active: Potency [1] 22.7 µM
inactive: Potency [2] | Potency [3] | Potency [4] | Potency [5]

C=CC/C=C\C/C=C\CCCCCCCc1cccc(O)c1C(=O)O
inactive: Potency [1] | Potency [2] | Potency [4]

C[C@H]1C(=O)N2c3ccccc3[C@@]3(O)C[C@@H]4C(=O)N[C@](C)(c5nc6ccccc6c(=O)n54)N1[C@@H]23
inactive: Potency [6] | Potency [2] | Potency [3] | Potency [4]

C=C1C(=O)O[C@@H]2C/C(C)=C\C(=O)/C=C(\C)[C@@H](OC(=O)/C(C)=C\C)[C@H](O)[C@@H]12
inactive: Potency [1] | Potency [2] | Potency [3] | Potency [5]

Cc1nc([C@](C)(O)CO)sc1-c1cnc(N)c(O[C@H](C)c2cc(F)ccc2-n2nccn2)c1
inactive: Potency [6] | Potency [2] | Potency [3] | Potency [4]

C=C(C)C(=O)O[C@H]1CC2=CC(C/C(C)=C\[C@H]3OC(=O)C(=C)[C@H]13)OC2=O (some centres not stated)
inactive: Potency [1] | Potency [2] | Potency [3] | Potency [4] | Potency [5]

COc1cc2c3c(cc4ccccc4c3c1O)NC2=O
active: Potency [3] 10.6 µM
inactive: Potency [1] | Potency [2] | Potency [4] | Potency [5]

COc1cc2c(NC3CCN(CC4CCCCC4)CC3)nc(N3CCCN(C(C)C)CC3)nc2cc1OCCCN1CCCCC1
inactive: Potency [1] | Potency [2] | Potency [3] | Potency [4] | Potency [5]

Cc1cc(C)c2c(N)c(C(=O)NCc3ccc(Cl)cc3)sc2n1
inactive: Potency [1] | Potency [2] | Potency [3] | Potency [4] | Potency [5]

Nc1nccn2c(C3CCC(C(=O)O)CC3)nc(-c3cc4cccc(Cl)c4[nH]3)c12 (configuration not stated)
active: Potency [3] 6.7 µM
inactive: Potency [1]

CCC1C(=O)N(C)c2cnc(Nc3ccc(C(=O)NC4CCC(N5CCN(CC6CC6)CC5)CC4)cc3OC)nc2N1C(C)C (configuration not stated)
inactive: Potency [6] | Potency [2] | Potency [3] | Potency [4]

CCC(C)/C=C(C)/C=C/c1cc2c(cn1)C(=O)C(C)(OC(C)=O)C(O)=C2Cl (configuration not stated)
inactive: Potency [1] | Potency [4]
active: Potency [3] 0.736 µM

CNC(=O)c1ccccc1Nc1nc(Nc2ccc3c(c2OC)CCC[C@@H](N2CCN(CCO)CC2)C3)ncc1Cl
inactive: Potency [6] | Potency [2] | Potency [3] | Potency [4]

C=C[C@H]1CN2CC[C@H]1C[C@@H]2C(O)c1ccnc2ccc(OC)cc12 (some centres not stated)
inactive: Potency [6] | Potency [2] | Potency [3] | Potency [4] | Potency [5]

COC(=O)C12C(=O)C(C)=C(O)C1(C)C(C)=CC1C3(CO)CCC(O)C(C)(C)C3CCC12C (configuration not stated)
inactive: Potency [6] | Potency [2] | Potency [3] | Potency [4]

CNC(=S)NS(=O)(=O)c1cc(CCNC(=O)c2cc(Cl)ccc2OC)ccc1OC
inactive: Potency [2] | Potency [3] | Potency [5]
active: Potency [1] 12.8 µM

COc1c/c(=C2\C=c3ccccc3=N2)[nH]/c1=C\c1[nH]c(C)cc1C
active: Potency [2] 3.38 µM | Potency [3] 1.19 µM | Potency [4] 10.7 µM
inactive: Potency [6]

Cc1ccc(C(=O)N(CCCN)C(c2nc3cc(Cl)ccc3c(=O)n2Cc2ccccc2)C(C)C)cc1 (configuration not stated)
inactive: Potency [6] | Potency [2] | Potency [3] | Potency [4] | Potency [5]

NC(=O)C(CCC(F)(F)F)N(Cc1ccc(-c2ncon2)cc1F)S(=O)(=O)c1ccc(Cl)cc1 (configuration not stated)
inactive: Potency [6] | Potency [2] | Potency [3] | Potency [4] | Potency [5]

C1CCC[C@H]2CCCN3CC[C@@H](CCCCCC[C@@H]4CCCN5CC[C@@H](CC1)O[C@@H]45)O[C@@H]23
inactive: activity change, negative = inhibition [6] -4.98% [at 0.121 µM] | outcome [2] inactive [at 0.0969 µM] | activity change, negative = thiol reactive [3] 0.0753% [at 0.0963 µM] | activity, negative = inhibition [4] 2.4% [at 0.0969 µM] | redox activity (% of DA3003) [5] -1.13% [at 0.0963 µM]

O=C(N/N=C/c1ccc(O)c(O)c1)c1cc2ccccc2cc1O
inactive: Potency [6] | Potency [2] | Potency [4] | Potency [5]
active: Potency [3] 0.707 µM

C[C@@H]1COCCN1c1cc(C2(S(C)(=O)=O)CC2)nc(-c2cccc3[nH]ccc23)n1
inactive: Potency [2] | Potency [3] | Potency [4] | Potency [5]
active: Potency [6] 18 µM
